Hits are enriched below; roughly 11% of the tested compounds scored in any of these assays.
FLuc inh – blocks purified firefly luciferase enzyme activity; Potency, µM (series often up to 115 µM), hits mostly inhibitors; purified P. pyralis luciferase, luminescence, biochemical; 2.5% of 76,000 active; note: nearly all actives have a fitted effect of over 65% in size
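Purified P. pyralis luciferase (10nM final) in 50mM Tris acetate pH 7.5, 10mM Mg acetate, 0.01% Tween-20, 0.05% BSA with 10uM D-luciferin and 10uM ATP. Compounds titrated qHTS. Luminescence imaged on CCD.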
NPR1 antag – antagonists of human natriuretic peptide receptor Npr1. P16066. HEK293 hNpr1 GloSensor cGMP, ANP-stimulated luminescence. Potency, µM (top dose mostly 46.3 µM), inactives show at the highest dose activity change, negative = inhibition, hits mostly inhibitors. 1.6% of 76,000 active; calls by dose curve; note: nearly all actives have a fitted effect of over 60% in size
Target sequence (P16066 whole entry, looked up): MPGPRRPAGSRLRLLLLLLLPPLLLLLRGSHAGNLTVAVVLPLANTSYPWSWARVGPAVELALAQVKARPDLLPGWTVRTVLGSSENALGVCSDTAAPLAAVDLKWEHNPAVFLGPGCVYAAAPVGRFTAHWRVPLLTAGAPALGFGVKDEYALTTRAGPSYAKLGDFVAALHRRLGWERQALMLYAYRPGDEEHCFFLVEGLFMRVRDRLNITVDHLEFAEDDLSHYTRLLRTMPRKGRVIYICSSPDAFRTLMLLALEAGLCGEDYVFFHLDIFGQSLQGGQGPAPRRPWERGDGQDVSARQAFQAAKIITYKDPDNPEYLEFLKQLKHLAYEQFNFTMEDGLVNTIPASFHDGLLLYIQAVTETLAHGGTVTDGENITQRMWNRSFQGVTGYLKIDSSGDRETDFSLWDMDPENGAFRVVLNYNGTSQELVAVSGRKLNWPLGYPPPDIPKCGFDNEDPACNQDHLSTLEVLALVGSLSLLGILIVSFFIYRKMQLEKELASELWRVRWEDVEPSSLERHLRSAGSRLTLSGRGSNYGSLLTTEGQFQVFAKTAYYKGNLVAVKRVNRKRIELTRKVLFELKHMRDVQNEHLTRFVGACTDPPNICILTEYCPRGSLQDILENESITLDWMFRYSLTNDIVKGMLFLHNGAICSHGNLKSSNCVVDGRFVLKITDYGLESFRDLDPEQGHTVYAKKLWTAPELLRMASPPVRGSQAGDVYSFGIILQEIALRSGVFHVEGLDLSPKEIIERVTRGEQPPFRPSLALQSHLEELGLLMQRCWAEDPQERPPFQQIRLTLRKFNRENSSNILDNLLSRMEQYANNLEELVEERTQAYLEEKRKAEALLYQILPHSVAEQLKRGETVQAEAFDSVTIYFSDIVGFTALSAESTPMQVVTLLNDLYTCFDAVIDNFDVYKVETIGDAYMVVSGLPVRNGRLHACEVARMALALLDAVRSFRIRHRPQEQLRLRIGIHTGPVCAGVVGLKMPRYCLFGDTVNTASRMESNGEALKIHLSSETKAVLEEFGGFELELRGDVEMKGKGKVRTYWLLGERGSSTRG
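HEK293 cells stably expressing human Npr1 and cGMP GloSensor pGS-40F, loaded 2 h with 2% GloSensor reagent, given compound 30 min at room temperature. Luminescence read before and 20 min after 0.1 nM hNppA.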
HEK cytotox – kills HEK 293 cells | Potency, µM (highest dose often 115 µM), for inactives: at the top dose activity change, negative = cytotoxicity, hits mostly inhibitors | 6.6% of 94,000 active | HEK 293 viability, ATP luminescence (CellTiter-Glo), 48-72 h; note: nearly all actives have a fitted effect of over 60% in size
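qHTS cytotoxicity; HEK 293, 250 cells/well; compound pinned; 48 or 72 hr, 37 degree Celsius, 5% CO2, 95% humidity; CellTiter-Glo, 10 min RT; luminescence (ATP).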
NIH3T3 tox – cytotoxic compounds in NIH 3T3 cells. Potency, µM (titrated, usually from 96.7 µM), for inactives: at the highest dose activity change, negative = cytotoxicity, usual class: inhibitors. NIH 3T3 viability, CellTiter-Glo ATP luminescence, 48-72 h. 4.3% of 94,000 active. AID 1345082; note: nearly all actives have a fitted effect of over 55% in size
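First NIH 3T3 cells are plated at 400 cells/well; next compound is pinned in; then plates incubate 48 or 72 hr at 37 °C; finally CellTiter-Glo is added and luminescence read after 10 min.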
Active calls of the source: *; i = inactive; ? = inconclusive; / = no result given; [ ] = remark or other dose. Unless noted, calls come from the whole dose curve; as a rule, active = well fitted curve in the direction sought with a large enough effect; inconclusive = small, poorly fitted or top-dose-only effect, or another doubt; inactive = no such curve, though single readings can be large; an effect the other way counts as inactive or inconclusive. % is set by controls: 0 for no effect and ±100 for the full control effect; potency is the fitted concentration of half-maximal effect.

SMILES	FLuc inh	NPR1 antag	HEK cytotox	NIH3T3 tox
Cc1noc2c(NC(C)C)cc(-c3cccnc3)nc12	i	-2%[70.6 µM]	-26%[230 µM]	40µM*
CCOC(=O)[C@@H]1CN(C(=O)C2CC2)[C@H]2c3cccc(F)c3O[C@@H]12	/	/	?	-19%
COc1ccc(S(=O)(=O)Nc2ccc(C)n(CC(=O)NCc3ccc(C)o3)c2=O)cc1	i	-4%	-7%	i
COc1cc(OC)c(OC)cc1CN1CCc2nc(N3CCOCC3)[nH]c(=O)c2CC1	/	/	-8%	-12%
Cc1ccc(C(=O)NC2CCCN(c3cc(-c4ccc(Cl)cc4)[nH]n3)C2)cn1 (centres undefined)	?	-4%	28µM*	?
COc1ccc2nc3n(c2c1)[C@@H](CNC1CCOCC1)COC3	i	1%[70.6 µM]	-21%[172 µM]	?
COc1cc(F)c(-c2nccn2CC(O)c2ccccc2)cc1OC (centres undefined)	i	0%	i	-3%
CNC(=O)c1cc(C2CC2)nc2onc(C3CCN(C(=O)c4ccc(F)cc4)CC3)c12	/	/	-14%	?
CCN1c2cc(C(=O)Nc3cccc(Br)c3)ccc2C(=O)N2CCCCC21 (centres undefined)	i	-7%	18µM*	18µM*
Cn1ncc2c(C(=O)NCC(F)(F)F)cc(-c3ccc(Cl)cc3Cl)nc21	/	/	-5%	-42%
CCn1nccc1C(=O)N1CCC2(CC1)CC(N(Cc1ccccc1)C1CC1)CCO2 (centres undefined)	i	-29%	45µM*	-21%
COc1ccc(-c2ccc3ncc(Nc4cccc(N[S+](C)(=O)[O-])c4)n3n2)cc1OC	40µM*	-2%	?	?
C=CCn1cc2c3c(cccc31)[C@H](CC(C)C)N[C@H](C(=O)NC1CCC1)C2	i	-5%[70.6 µM]	63µM*	?
COc1ccc(F)cc1-c1ccc(CN2CCC(NC(=O)Nc3ccccc3)C2)cc1 (centres undefined)	/	/	20µM*	13µM*
CCc1nc(-c2ccc(OC3CCN(S(=O)(=O)Cc4ccccc4)C3)cc2)no1 (centres undefined)	?	?	45µM*	?
CN(C)Cc1cc(C[C@@H]2C[C@H](N(Cc3ccco3)Cc3ccco3)C2(C)C)no1	i	-4%[70.6 µM]	71µM*	79µM*
Cc1c(CN2C[C@@H](CN(C)CCO)[C@@H](CO)C2)[nH]c2c(Cl)cccc12	i	4%	45µM*	79µM*
COc1cccc(C(=O)N2CCC3(CC2)CCN(Cc2cccs2)c2ccccc2O3)c1	i	-5%	?	?
O=C(c1cccc(Cl)c1)N1CCCN(c2ccc3nnc(C4CC4)n3n2)CC1	/	/	-7%	-24%
Cn1nc(CN2CCOCC2)c2c1CCN(S(=O)(=O)c1ccccc1)C2	/	/	-9%	-26%
Cc1ccc2nc(CO[C@H]3CN(Cc4cn(C)c5ccccc45)C[C@H]3F)[nH]c2c1	i	?	89µM*	79µM*
COc1ccccc1CN1C[C@@H]2C(=O)N(Cc3ccc4c(c3)OCO4)C(=O)[C@@H]2C1	i	-1%	-4%	-17%
Fc1ccc2nc([C@H]3CCN(Cc4ccc(F)c(F)c4)C3)[nH]c2c1	?	?	56µM*	?
Cc1cccc(CN2CCCC3(CCN(c4cc(C)c5ccccc5n4)C3)C2=O)c1 (centres undefined)	i	-29%	35µM*	?
Nc1ncccc1CN1CC[C@@H]2OCC(=O)N(c3ccccc3)[C@H]2CC1	i	3%[70.6 µM]	-24%[172 µM]	?
SMILES	FLuc inh	NPR1 antag	HEK cytotox	NIH3T3 tox
Cc1nc(-c2ccc(Cl)cc2)n(CC(=O)Nc2cccc(C(F)(F)F)c2)c(=O)c1CCO	i	-1%	40µM*	?
CCN(CCOC)C(=O)c1coc(COc2ccc3sc(C)nc3c2)n1	i	-1%	?	-26%
CC(c1ccc(-c2cc(N3CCN(C)CC3)nc(N)n2)cc1)N1CCOCC1 (centres undefined)	i	1%	?	-19%
Cc1cccc(OCCc2noc(C3CNC3)n2)c1	i	?	28µM*	28µM*
COCCN1CCN(C[C@@H]2C=C(C)[C@H](Cc3nnc(-c4ccc(OC)cc4)o3)C[C@H]2C(C)C)CC1	i	0%	40µM*	40µM*
O=C(OCc1ccccc1)N1CCOCC12CCN(Cc1ccc(F)cc1)CC2	i	-12%[70.6 µM]	71µM*	?
CN(C)[S+](=O)([O-])c1ccc2c(c1)OCCN(Cc1cccc(Cl)c1)C2	i	-23%[70.6 µM]	79µM*	?
COCCCNC(=O)N1CCCCCCNC(=O)[C@@H]2CCCC[C@@H]21	i	0%	i	-15%
CC(C)CN1C(=O)CO[C@H](c2ccc(NC(=O)c3ccccc3)cc2)[C@H]1CO	i	-24%[70.6 µM]	100µM*	?
COCCOc1ncccc1-c1noc([C@@H]2CCCN2Cc2ccc(OC)cc2O)n1	i	0%[70.6 µM]	-4%[172 µM]	-5%[174 µM]
COc1ccc(-c2cc(N3CCCC(NC(=O)c4ccccc4Cl)C3)n[nH]2)cc1 (centres undefined)	45µM*	-4%	?	?
Cc1cc(N2CCC3(CCCN(CC4CCC4)C3=O)C2)nc2ccccc12 (centres undefined)	i	-1%	32µM*	?
CC1CCC2(CC1)OCC(C(=O)NCc1ccccc1F)N2C(=O)c1ccccc1F (centres undefined)	i	5%	79µM*	-24%
COCCNC(=O)c1coc(COc2ccc3c(c2)C(c2ccc(C)cc2)N(C(=O)C2CC2)CC3)n1 (centres undefined)	i	2%	25µM*	?
O=C(NCCOc1ccccc1)c1cnc2n1CCN(Cc1ccc(F)cc1)CC2	i	-18%[70.6 µM]	?	?
COCc1nncn1C1CCN(S(=O)(=O)c2ccc(Cl)c(C)c2)CC1	i	-12%	-14%	-22%
CC(=O)N1CCCN(C(=O)[C@@H]2Cc3cn(C)c4cccc(c34)[C@H](CC(C)C)N2)CC1	i	1%[70.6 µM]	-2%[172 µM]	1%[138 µM]
NCc1ccc(-c2cccc(Cl)c2)cc1	/	/	45µM*	32µM*
COc1cccc(-c2ccc(C(=O)NCCNC(=O)c3cccnc3)cc2)c1	/	/	?	-24%
Cn1nccc1C(=O)N1CC(N(C2CCOCC2)S(C)(=O)=O)C1	i	4%	-3%	3%
Cc1noc(C)c1-c1cc2c(cc(C)n2C)c(-c2ccc(CO)cc2)n1	i	1%[70.6 µM]	?	32µM*
O=C(Nc1cccc2ccccc12)O[C@@H]1CO[C@H]2[C@@H]1OC[C@@H]2NS(=O)(=O)c1ccc2ccccc2c1	i	0%	?	79µM*
O=S(=O)(c1ccc(C(F)(F)F)cc1)N1CCC(C2CCNC2)CC1 (centres undefined)	i	0%	79µM*	?
O=C(NCc1cccs1)c1ccc2nccn2c1	40µM*	1%[70.6 µM]	3%[172 µM]	-28%[138 µM]
